The record followed here is ChEMBL document CHEMBL3988442, “University of Dundee, Small-Polar-MMV Screening Library” (2021).

The whole screen tested about 48,000 compounds, of which about 13,000 (27%) showed an effect of 50% or more. Some of the results follow.

For this assay, the system named is Wolbachia pipientis. The experiment in a line: Anti-Wolbachia Cell-Based Screen. It is filed as functional. The arrangement: scale not given: in the data most compounds retested in dose-response had high values. Conditions: 5 µM.
Turning to `Cc1ccc(C(=O)N2CC[C@@]3(O)CCN(C(=O)N(C)C)C[C@H]3C2)cc1Cl`, the “Percent Effect” value was -5.057%.

Regarding `Cc1ccc(-c2ccnc(NC(C)c3c(C)n[nH]c3C)n2)c(C)n1` (configuration not stated), the “Percent Effect” value is 5.666%.

As for `COc1ccccc1CCN(C)C(=O)NC(C)c1nncn1C` (configuration not stated), the “Percent Effect” value was 3.532%.

With `O=C(CN1C(=O)CCC1=O)N1CCOC2(CCOCC2)C1`, the “Percent Effect” value is 13.71%.

For `Cc1ccc(N2CC[C@H]3O[C@@H](C(=O)NCc4ccco4)CC[C@H]32)nn1.O=C(O)C(F)(F)F`, the “Percent Effect” value is 17.63%.

`Cc1ccc(CC(=O)NCCCNS(C)(=O)=O)cc1`: the “Percent Effect” value is 4.317%.

As to `Oc1cccc(CNCCC2CCCO2)c1` (configuration not stated), the “Percent Effect” value is listed as 17.11%.

For `O=C(CCc1nccs1)N1CCN(c2nccs2)CC1`, the “Percent Effect” value was 116.1%.

As to `CCn1cc(CN2CCCN(C(=O)c3ccn(C)c(=O)c3)CC2)cn1`, the “Percent Effect” value is -5.674%.

Regarding `CO[C@H]1CN(C(=O)c2cn3cc(C)ccc3n2)CC[C@@]12CCCO2`, the “Percent Effect” value was found to be 93.74%.

Consider `CCCN(C(=O)c1cnc(C)cn1)c1nc2c(s1)CCc1c-2cnn1C`, for which the “Percent Effect” value stood at 90.09%.

For the compound `O=c1[nH]c(-c2ccc(F)cc2)nc2c1CCNC2`, the “Percent Effect” value was found to be -26.62%.

As to `CCOC(=O)N1CCC(Oc2ccc(C(F)(F)F)cn2)CC1`, the “Percent Effect” value is 91.75%.

With `COc1cccc(COCC(=O)NC(C(N)=O)c2ccccc2)c1` (configuration not stated), the “Percent Effect” value is listed as -6.273%.

Turning to `CC(=O)c1ccc(N2CCN(C(=O)c3cnn4c3OCCC4)CC2)cc1`, the “Percent Effect” value came to 108.1%.

Take `CN(C(=O)CN1CCCC1c1cnn(C)c1)C(C)(C)C#N` (configuration not stated): the “Percent Effect” value was found to be 6.976%.

For the compound `Cc1cc(CN(CC(N)=O)CC(C)C)on1`, the “Percent Effect” value is -7.292%.

For the compound `O=C(NC1CCNCC1)C1(N2CCCCC2)Cc2ccccc2C1`, the “Percent Effect” value is 123.6%.

With `Cc1cc(C(=O)CN2C(=O)c3ccccc3CS2(=O)=O)c(C)[nH]1`, the “Percent Effect” value is listed as 11.78%.

For the compound `CCN(CC1CCOC1)C(=O)c1ccccc1N1CCOCC1` (configuration not stated), the “Percent Effect” value amounted to 5.823%.

For `Cc1occc1C(=O)N1Cc2nccn2CC(CN(C)C)C1.O=C(O)C(F)(F)F` (configuration not stated), the “Percent Effect” value is listed as 7.658%.

In the case of `CN(Cc1ccc(-n2cccn2)cc1)Cc1cnc(N(C)C)nc1`, the “Percent Effect” value is recorded as -6.821%.

As to `COc1ccccc1CNC(=O)C(C)N1CC(n2nc(C)cc2C)C1` (configuration not stated), the “Percent Effect” value is given as -6.868%.

Regarding `COCCN1CCC(CNC(=O)C2(c3ccc(F)cc3)CCC2)CC1`, the “Percent Effect” value was found to be 107%.

For the compound `Cc1nc(C)c(C(=O)N2CCC(Nc3cccnc3)CC2)s1`, the “Percent Effect” value is reported as 6.028%.

For the compound `Cc1ccc(C)c(NC(=O)N2CCC3(CC2)NC(=O)CC3C(=O)O)c1` (configuration not stated), the “Percent Effect” value is reported as -4.672%.

Regarding `Cc1nc(C(=O)N2CCC(Nc3cccnn3)CC2)cs1`, the “Percent Effect” value turned out to be -1.209%.

Take `CSc1ccc(S(=O)(=O)N2CCCCC2CCNC(C)=O)cc1` (configuration not stated): the “Percent Effect” value is reported as -2.003%.

In the case of `COCCCN1C(=O)CC[C@H]2CN(c3cnc4ccccc4n3)CC[C@H]21`, the “Percent Effect” value came to 2.221%.

With `CCN(Cc1ccc(CN(C)C)cc1)C(=O)c1ccncc1O`, the “Percent Effect” value is 4.477%.

As to `Oc1cccc(-c2cc(C3CCN(Cc4cncnc4)C3)ccn2)c1` (configuration not stated), the “Percent Effect” value is reported as -2.47%.

Turning to `CCN1C[C@H]2CCN(C(C)=O)CC[C@H]2S1(=O)=O`, the “Percent Effect” value came out at 7.241%.

Consider `Cc1cccc(C)c1CNC1(CCO)CCOCC1`, for which the “Percent Effect” value is reported as 0.8259%.

`COCCn1cc(C(=O)N2CCCC2c2noc(C)n2)ccc1=O` (configuration not stated): the “Percent Effect” value was 10.03%.

Consider `COc1c2ccc(C(=O)NCCCn3ncccc3=O)cc2nn1C`, for which the “Percent Effect” value is 16.19%.

As to `COc1ccc(CC(=O)N(C)C2CCN(C)C2=O)cc1F` (configuration not stated), the “Percent Effect” value is recorded as -7.072%.

As for `CNc1nc(C(=O)N2CCC3(CCCN(CCOC)C3=O)C2)cs1` (configuration not stated), the “Percent Effect” value was -30.8%.

In the case of `O=C(NCc1ccco1)c1ccc(N2CCOCC2)cc1`, the “Percent Effect” value was -7.738%.

For `COc1ccc(OCc2nc(C(=O)N3C[C@H](O)[C@@H](N(C)C)C3)co2)cc1`, the “Percent Effect” value was -35.76%.

`Cc1occc(=O)c1OCc1noc(C(=O)NCC(C)C)n1`: the “Percent Effect” value turned out to be 118%.

For the compound `Cc1nn2c(N3CCC(O)CC3)cc(-c3ccccc3)nc2c1C`, the “Percent Effect” value is recorded as 1.799%.

For `O=C(NC[C@H]1OC[C@@H](NC2CCCCC2)[C@@H]1O)c1cccs1`, the “Percent Effect” value amounted to 2.272%.

For `CCN(C)c1ncnc2c1CCN(C(=O)c1ccc(C)o1)CC2`, the “Percent Effect” value was found to be 16.8%.

On to `COc1cccc(C)c1C(=O)N1CCc2ncnc(NCCO)c2CC1`, for which the “Percent Effect” value was -30.82%.

As for `NC(=O)NCC(=O)N1CCCC(c2nccn2Cc2ccncc2)C1` (configuration not stated), the “Percent Effect” value is listed as -11.58%.

As to `CCc1cc(NC(=O)C2CCCN(C(=O)NCC(C)C)C2)[nH]n1` (configuration not stated), the “Percent Effect” value worked out at 96.52%.

Consider `O=C(Nc1ccc(F)cc1)C1CCc2ccccc2N1` (configuration not stated), for which the “Percent Effect” value was 3.241%.

Take `CC(C)Oc1cc(N2C[C@H](C3CC3)[C@@H](N)C2)nc(N)n1`: the “Percent Effect” value was determined as 12.97%.

As for `CN(Cc1ccco1)[C@@H]1CN(Cc2ccc(F)cc2)[C@@H]2CCCO[C@H]12.O=C(O)C(F)(F)F.O=C(O)C(F)(F)F`, the “Percent Effect” value is 1.532%.

As to `Cc1ccc(N2CC[C@H]3O[C@@H](C(=O)N4CCCCO4)CC[C@H]32)nn1.O=C(O)C(F)(F)F`, the “Percent Effect” value amounted to 113.9%.

In the case of `Cc1ccc(CN(C)C(=O)CNC(C)(C)c2noc(C(C)(C)C)n2)o1`, the “Percent Effect” value came out at 94%.

Turning to `O=S(=O)(c1cc(F)cc(F)c1)N1CCC(Oc2ccc(Cl)cn2)CC1`, the “Percent Effect” value is on record as 14.51%.

Turning to `O=C(c1cn2ccsc2n1)N1CCOCC(O)(CN2CCCC2)C1` (configuration not stated), the “Percent Effect” value was found to be 6.26%.

For `COCCCN1C(=O)CC[C@H]2CN(c3ccnc4ccccc34)CC[C@H]21`, the “Percent Effect” value is -6.412%.

As to `O=C(c1ccc2[nH]nnc2c1)N1C[C@H](O)[C@]2(CCCO2)C1`, the “Percent Effect” value worked out at 107.9%.

In the case of `Cc1noc(C)c1CN1CCN(C(=O)Cn2cncn2)CC1`, the “Percent Effect” value stood at -5.281%.

In the case of `O=C1CCCc2[nH]c(=O)c(C(=O)N(CC3CCCCC3)C3CC3)cc21`, the “Percent Effect” value was -8.56%.

In the case of `NC(=O)N1CCCC(C(=O)N2CCN(c3nsc4ccccc34)CC2)C1` (configuration not stated), the “Percent Effect” value is listed as 111.8%.

With `CCCc1nc(C)cc(N2CCC3(CCC(=O)N(CC(N)=O)C3)CC2)n1`, the “Percent Effect” value is reported as 1.453%.

Turning to `COc1ccccc1Nc1nc2c(s1)C(=O)CN(C(=O)CC(C)C)C2`, the “Percent Effect” value was found to be 106.8%.

With `CCCNC(=O)CNC(=O)CCc1ccccc1Br`, the “Percent Effect” value is reported as 0.9662%.

On to `O=C(c1cc(Cn2cnc3ccccc32)on1)N1CCOCC1`, for which the “Percent Effect” value is on record as -10.83%.

Regarding `Fc1ccc(F)c(CN2CCC(c3n[nH]c4ncccc34)CC2)c1.O=C(O)CC(O)(CC(=O)O)C(=O)O`, the “Percent Effect” value is given as 96.71%.

Take `CC(C)NC(=O)C1CCN(c2nc3nc[nH]c(=O)c3s2)CC1`: the “Percent Effect” value is on record as 92.05%.

Take `COCCn1ccc2ccc(NC(=O)NCc3noc(C)n3)cc21`: the “Percent Effect” value is reported as -17.56%.

On to `O=C1COc2ccc(C(=O)NS(=O)(=O)c3ccc(F)cc3F)cc2N1`, for which the “Percent Effect” value is 1.32%.

As to `O=C1NCCCCC1NC(=O)N1CCc2ccccc21` (configuration not stated), the “Percent Effect” value was determined as -9.694%.

For `COC(=O)C1CCN(C(=O)NCC(C)Cc2cccs2)CC1` (configuration not stated), the “Percent Effect” value is on record as -16.38%.

`Cc1cncc(C2CCCN2CCO)n1` (configuration not stated): the “Percent Effect” value is recorded as 153.6%.

Take `O=C(c1coc2ccccc12)N1CCCC1`: the “Percent Effect” value is listed as 2.375%.

Take `Cc1cc(F)ccc1S(=O)(=O)NCc1[nH]ncc1Br`: the “Percent Effect” value is 19.22%.

For the compound `CN(C)C(=O)COC1COC2(CCN(CC3CC3)CC2)C1.O=C(O)C(F)(F)F` (configuration not stated), the “Percent Effect” value is reported as -29.66%.

For `COc1c(C2CCCN2C(=O)c2csc(C3CC3)n2)c(C)nn1C` (configuration not stated), the “Percent Effect” value was 61.26%.

`CCOC(=O)c1sc2ccsc2c1CN.Cl`: the “Percent Effect” value is given as -6.159%.

On to `Cc1cccnc1CN1CCN(C(=O)CCn2ccc(=O)[nH]c2=O)CC1`, for which the “Percent Effect” value stood at -10.51%.

With `CN(C)CC1CSCCCN1C(=O)c1cccc(C(F)(F)F)c1` (configuration not stated), the “Percent Effect” value was found to be 90.72%.

Consider `Cc1ccc(C(=O)N(Cc2ccccc2F)C2CC2)c(=O)[nH]1`, for which the “Percent Effect” value is listed as -1.047%.

In the case of `CCN1CCC(CC(=O)NCC(O)c2ccc3ccccc3c2)CC1` (configuration not stated), the “Percent Effect” value is on record as -0.749%.

Turning to `c1ccc2sc(CN3CCOC(Cn4cccn4)C3)nc2c1` (configuration not stated), the “Percent Effect” value is 18.8%.

Regarding `Cc1ccsc1CNc1ccc(C(=O)N2CCNC(=O)C2)cn1`, the “Percent Effect” value is -3.195%.

On to `Cc1sc2ncc(-c3ccnc(NC4CCN(C)CC4)n3)c(=O)n2c1C`, for which the “Percent Effect” value is given as 102.6%.

Turning to `Cc1nc(CNC(=O)NC2CCN(c3ncccc3Cl)C2)oc1C` (configuration not stated), the “Percent Effect” value was -13.94%.

Take `O=C(CC1CC1)N1CCCn2c(nnc2Cn2cccc2)C1`: the “Percent Effect” value is on record as -9.469%.

Consider `CC(C)(C)c1cc(=O)n2c(n1)SCC(C(=O)NCc1ccccn1)C2` (configuration not stated), for which the “Percent Effect” value came out at 106.1%.

In the case of `c1cn(CC2CC2)c(C2CCN(CCC3CCOC3)CC2)n1` (configuration not stated), the “Percent Effect” value was -2.095%.

Consider `CNC(=O)[C@@H](c1ccccc1)N1CCC[C@H]1C(=O)NCc1cccnc1.Cl.Cl`, for which the “Percent Effect” value was -3.423%.

Take `CO[C@H]1C[C@@H](O)C12CCN(C(=O)c1cccc(CCC(C)(C)O)c1)CC2`: the “Percent Effect” value is on record as -1.029%.

In the case of `Cc1nc(CN2CCC3(CCN(Cc4nccn4C)CC3)C2=O)cs1.O=C(O)C(F)(F)F.O=C(O)C(F)(F)F`, the “Percent Effect” value is listed as 106%.

For the compound `Cc1nnc(CCNC(=O)C(c2ccc(F)cc2)N(C)C)[nH]1` (configuration not stated), the “Percent Effect” value stood at 15.69%.

As to `COCCn1cc(C(=O)N2CCCC2c2cc(C)no2)ccc1=O` (configuration not stated), the “Percent Effect” value is on record as -14.99%.

With `C[C@@H]1CN(c2ccc(C#N)cn2)CC[C@@]1(O)C1CCOCC1`, the “Percent Effect” value is 124%.

Take `CC(NCCNS(=O)(=O)c1cccc(Cl)c1)C1CCOCC1` (configuration not stated): the “Percent Effect” value is recorded as -16.43%.
